FLuc counter: inhibits or activates purified firefly luciferase, miR-21 counter-screen | 360,000 compounds, 6.9% hits | Potency, µM (top dose mostly 57.5 µM), without a hit: at the top dose activity change, negative = inhibition, usual class: inhibitors | P08659 | purified FLuc, Km substrates, luminescence inhibition;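 further: plate controls were vehicle for no effect and reference inhibitor for full effect; nearly all actives have a fitted effect of over 55% in size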
Target sequence (P08659 whole entry, looked up): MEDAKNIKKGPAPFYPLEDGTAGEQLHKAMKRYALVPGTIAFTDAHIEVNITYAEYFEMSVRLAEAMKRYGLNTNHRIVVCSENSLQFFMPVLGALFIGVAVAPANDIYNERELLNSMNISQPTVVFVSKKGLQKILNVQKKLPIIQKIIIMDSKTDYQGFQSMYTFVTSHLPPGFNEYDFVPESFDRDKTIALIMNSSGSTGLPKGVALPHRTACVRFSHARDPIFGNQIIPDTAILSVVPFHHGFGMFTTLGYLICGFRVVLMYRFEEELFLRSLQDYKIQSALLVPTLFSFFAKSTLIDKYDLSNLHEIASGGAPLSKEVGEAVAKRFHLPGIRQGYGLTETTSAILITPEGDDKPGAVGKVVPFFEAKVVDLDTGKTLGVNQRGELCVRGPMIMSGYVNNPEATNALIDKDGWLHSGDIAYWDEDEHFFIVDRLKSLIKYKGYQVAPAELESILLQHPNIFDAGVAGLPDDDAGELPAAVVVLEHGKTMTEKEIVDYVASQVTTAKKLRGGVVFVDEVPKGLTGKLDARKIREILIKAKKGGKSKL
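Purified P. pyralis luciferase, 10 nM final, with Km-level 10 uM D-luciferin and 10 uM ATP in 50 mM Tris acetate pH 7.5, 10 mM Mg acetate, 0.01% Tween-20, 0.05% BSA; 6-point qHTS titration about 60 µM downward; luminescence read.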
p53 reactivator: mutant p53 re-activation in reporter cells | H1299 p53-A138V BP100-luciferase reporter, luminescence, 24 h | Potency, µM (titrated, usually from 92.2 µM), without a hit: top-dose activity change, positive = activation, hits mostly activators | 320,000 compounds, 0.063% hits; further: % of control where 0% means no effect; nearly all actives have a fitted effect of over 45% in size
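H1299 (p53-null), stable ts p53-A138V + BP100-Luc; 1000 cells/well, Opti-MEM/10% FBS; cpd 4 pt, 1:5; 24 h, 37 deg C, 5% CO2; detection reagent 10 min RT; luminescence.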
SMN2 splice up: increases expression of the SMN2 splice variant; HEK293 SMN2-luciferase splicing reporter, luminescence, 30-36 h; Potency, µM (doses to about 46.1 µM), for inactives: top-dose activity change, positive = activation, actives largely listed as activators; 210,000 compounds, 2.8% hits; further: % of control where 0% means no effect; nearly all actives have a fitted effect of over 55% in size
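HEK293 cells carry an SMN2 […]–luciferase reporter in which exon 7 inclusion puts luciferase in frame. Cells were plated 10-12 h before compound addition, then incubated 30-36 h at 37C. ONE-Glo luminescence was read; sodium butyrate at 4.5 mM final served as control.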
NPC1 prom act: activates the NPC1 promoter. AID 485313. 320,000 compounds, 2.4% hits. Potency, µM (top dose mostly 9.22 µM), without a hit: at the top dose activation, hits mostly activators. Huh7 NPC1 promoter luciferase reporter, 24 h; further: % of control where 0% means no effect; nearly all actives have a fitted effect of over 60% in size
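Luminescence from an NPC1 promoter-driven luciferase reporter in stably transfected Huh7 cells was measured after 24 h compound treatment at 37 °C, followed by 10 min ambient incubation with luciferase detection reagent.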
ELG1 genotox: genotoxicity induction in ELG1-luciferase HEK293T cells | HEK293T ELG1-luciferase reporter, luminescence, 16 h | Potency, µM (doses to about 46 µM), inactives show at the highest dose activity change, positive = activation, usual class: activators | 330,000 compounds, 1.3% hits; further: % of control where 0% means no effect; nearly all actives have a fitted effect of over 60% in size
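DMSO vehicle served as control against compound-treated ELG1-luciferase HEK293T cells; exposure lasted 16 hr at 37 °C and 5% CO2, followed by ONE-Glo luminescence detection after 30 min.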
Rab9 prom act: Rab9 promoter activation. Huh7 Rab9 promoter-luciferase reporter, luminescence, 24 h. Potency, µM (series often up to 9.22 µM), for the others: at the top dose activation, negative = inhibition, actives largely listed as activators. 320,000 compounds, 2.8% hits. AID 485297; further: % of control where 0% means no effect; nearly all actives have a fitted effect of over 60% in size
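Huh7 cells stably carrying a Rab9 promoter-luciferase reporter, 1500 cells per well in OP-MEM I with 10% FBS, treated with compound 24 hours at 37C. Luciferase activity read by luminescence after 10 minutes with Amplite reagent.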
An asterisk follows results filed as active; ? = inconclusive; nt = not tested or not shown; [ ] = dose if it differs, or a comment. Hits are enriched below; roughly 7.3% of the tested compounds scored in any of these assays. The call rests on the fitted dose curve; in most records, active means well fitted curve in the direction sought with a large enough effect; inconclusive means small, poorly fitted or top-dose-only effect, or another doubt; inactive means no such curve, though single readings can be large; an effect the other way counts as inactive or inconclusive. Potency means the concentration at half of the fitted maximal effect.

SMILES	FLuc counter	p53 reactivator	SMN2 splice up	NPC1 prom act	ELG1 genotox	Rab9 prom act
Cc1ccc(NC(=O)CCS(=O)(=O)c2ccc3nc(C)sc3c2)cc1	0%	nt	nt	-5%	5%	-2%
O=C1SC(SCc2ccccc2)=N/C1=C\c1ccco1	-18%	nt	-17%	nt	nt	nt
CCC(=O)N1CCN(c2nc3ccc(Br)cc3s2)CC1	15µM*	?	nt	?	?	?
Cc1cccc(Cc2c(C)nc3nc(SCc4ccccc4F)nn3c2C)c1	-11%	nt	nt	nt	nt	nt
O=C(CSc1nnnn1-c1ccccc1)NC(=O)Nc1ccc2c(c1)OCCO2	19µM*	?	?	?	?	?
Cc1c(C=O)c2cc(OCc3ccccc3)ccc2n1C	15µM*	17%	nt	?	?	4µM*
Cc1nc(C)c(C(=O)N2CCCC(C(=O)c3ccc4ccccc4c3)C2)s1 (stereo not drawn)	-2%	-9%	nt	7%	-9%	0%
CCCC(=O)Nc1cc(-c2nc3ncccc3o2)ccc1C	-12%	-1%	6%	2%	11%	-1%
C/C(=N/NC(=O)c1ccc(Br)s1)c1cccnc1	15µM*	12%	nt	28%	11%	?
Cc1cccc(N2CCN(C(=O)C3CCCN(S(=O)(=O)c4cccc5nsnc45)C3)CC2)c1C (stereo not drawn)	0%	nt	0%	nt	nt	nt
COc1ccc(-c2nnc3sc(COc4ccc(C)cc4)nn23)cc1	?	-1%	-1%	2%	0%	-5%
O=C(O)C1CC(c2ccccc2)=Nc2ccccc2S1 (stereo not drawn)	17µM*	4%	nt	?	?	?
O=S(=O)(c1cc(F)ccc1F)N1CCC2(CC1)OCCO2	12µM*	26%	nt	3.5µM*	9.2µM*	4µM*
Cc1ccc(CSc2ccc3nnc(CCNS(=O)(=O)c4ccc(C)cc4)n3n2)cc1	-3%	nt	nt	nt	nt	nt
COc1ccc(C2=NN(c3ccc(C(=O)O)cc3)C(c3ccc(OC)c(OC)c3)C2)cc1 (stereo not drawn)	?	11%	nt	16%	23µM*	10%
Cc1ccc(S(=O)(=O)c2nc(S(=O)(=O)c3ccc(C)cc3)c(NCCCOC(C)C)s2)cc1	-6%	nt	2%	nt	nt	nt
COc1cccc(NC(=O)Nc2ccc3c(c2)N(C)C(=O)CS3)c1	12µM*	5%	14%	0%	-12%	-3%
CCOc1ccc(CCNC(=O)COC(=O)c2cccc(N(C)C)c2)cc1OCC	-13%	7%	nt	4µM*	1.8µM*	1.6µM*
Cc1nn(C)c(C)c1CNC(=O)/C=C/c1ccccc1F	-13%	11%	-61%	-3%	0%	-6%
N/C(=N\OC(=O)N1CCOCC1)c1ccccc1	17µM*	15%	-75%	24%	6%	27%
COCCNC(=O)CSc1nc(-c2cc(OC)c(OC)c(OC)c2)[nH]c1-c1ccc(Cl)cc1	-13%	nt	-7%	nt	nt	nt
Clc1ccccc1CN1CCN(/N=C/C=C\c2ccco2)CC1	17µM*	5%	20%	13%	13%	?
Cc1ccc2oc(=O)c3cc(C(=O)Nc4cccc(C#N)c4)sc3c2c1	0%	nt	10%	nt	nt	nt
COc1ccccc1-c1cc(C(=O)N2CCOCC2)no1	13µM*	?	nt	?	2.9µM*	2.2µM*
C[C@@H](C1[C@@H](O)CC2C3C=CC4C[C@@H](O)CC[C@]4(C)[C@H]3CC[C@@]21C)[C@@H]1CCCCN1 (stereo partly drawn)	nt	nt	10%	nt	nt	nt
SMILES	FLuc counter	p53 reactivator	SMN2 splice up	NPC1 prom act	ELG1 genotox	Rab9 prom act
COc1ccc(/C=C/C(=O)OCC(=O)Nc2ccc(S(N)(=O)=O)cc2)cc1OC	1%	1%	-5%	-4%	3%	-7%
CCCNC(=O)c1ccc2c(c1)nc1n2CCCCC1	17µM*	nt	nt	nt	nt	nt
Cc1ccc(-c2csc(NC(=S)NC(=O)c3cc4ccccc4o3)n2)cc1	-2%	19%	?	25%	17%	28%
Cc1ccc(C(=O)NC(=S)N2CCN(C)CC2)cc1Br	0%	nt	nt	8%	0%	0%
Cc1ccc(CSc2nnc(SCC(=O)N/N=C/C=C/c3ccco3)s2)cc1	?	-6%	11%	-8%	8%	-5%
COc1cccc(C(=O)Nc2cc3c(cc2Cl)OCCCO3)c1	3µM*	?	10µM*	3.2µM*	?	1.8µM*
c1ccc(Oc2cc(-n3cccn3)ncn2)cc1	12µM*	?	22µM*	?	8.2µM*	3.2µM*
CC1(C)CCC(=O)N2CC[C@H]3C[C@H](OC(=O)Nc4ccccc4)C[C@@H]1[C@H]32	19µM*	13%	nt	?	19%	?
CN(C)c1ccc(CN(CC2CCCO2)C(=O)COc2ccccc2Cl)cc1 (stereo not drawn)	-12%	nt	-10%	nt	nt	nt
Cc1cccc(NC(=O)c2ccc(N(C)C3CCCCC3)c([N+](=O)[O-])c2)n1	11µM*	11%	4%	26%	-16%	20%
CCc1ccc(-c2nc(CSCC(=O)NCc3ccc(C)cc3)c(C)o2)cc1	19µM*	nt	-37%	nt	nt	nt
Cc1onc(-c2ccccc2Cl)c1-c1nc(-c2ccccn2)no1	-8%	12%	-10%	-3%	-4%	0%
COc1cccc(Nc2ncc3nc(CCc4ccccc4)c(=O)n(C4CC4)c3n2)c1	nt	nt	-4%	nt	nt	nt
CCCN1Cc2cccc(C(=O)Nc3ccc4c(c3)OCCO4)c2C1=O	15µM*	22%	-1%	-3%	5%	10%
COc1cccc(NC(=O)CN(C)C(=O)c2ccc(S(=O)(=O)Nc3ccccc3F)cc2)c1	1%	-5%	nt	-3%	0%	-1%
O=C1N/C(=C\c2nc3ccccc3s2)c2ccccc21	0.19µM*	20%	nt	1µM*	0.58µM*	0.28µM*
O=C(CSc1nccn1-c1ccccc1)Nc1nc2ccccc2s1	24µM*	nt	nt	nt	nt	nt
Cc1ccc(OCC(=O)Nc2ccc3nc(SCC(=O)N(C)c4ccccc4)sc3c2)cc1	-10%	nt	nt	nt	nt	nt
CSCCC(NC(=O)C1CCCCC1)C(=O)Nc1ccc(F)c(Cl)c1 (stereo not drawn)	-9%	nt	1%	nt	nt	nt
C=CCNC(=O)/C(C#N)=C/c1ccccc1OCc1ccc(C(=O)OC)cc1	1%	?	?	-7%	?	2%
COc1cc(/C=C(\C#N)c2nc3ccccc3[nH]2)cc(Br)c1OCc1ccccc1	-9%	3%	-42%	-2%	7%	-8%
c1ccc(Cc2nc3ccccc3[nH]2)cc1	-3%	nt	nt	1%	0%	-3%
Fc1ccc(CSc2ccc(-c3ccc4c(c3)OCO4)nn2)cc1	?	4%	7%	2%	13%	-4%
